# Pf Dd2 growth – P. falciparum Dd2 growth inhibitors, primary screen, SYBR Green fluorescence, single dose replicates | 72 h; active compounds read low | activity change, % at 10 µM | hit rate 2.3% among 94,000; in the data active means activity change below about -80%; inconclusive means no clear call, values can overlap the other calls
# Tcruzi prolif – T. cruzi intracellular proliferation inhibitors, primary screen, cell-based, beta-gal Tulahuen parasites, NIH3T3 host, luminescence; T. cruzi beta-gal in NIH3T3, GalScreen luminescence, 90 h; inhibition, % at 8.34 µM; hit rate 5.9% among 77,000; AID 624255, 2012;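 active means mean inhibition above about 93%, with at least 55% of replicates each passing it, limit read from the data, passing the limit was not always enough; inconclusive means only one of those two conditions holds; inactive means neither condition holds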
# C diff HTS – C. difficile growth inhibitors, primary screen, HTS; growth activity, negative = inhibition, % at 16 µg/mL (by protocol); Clostridium difficile clinical isolate growth, OD600, 24 h; active compounds read low; hit rate 0.25% among 86,000;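 active means mean growth activity at or below -80% and every replicate also at or below -80%; inconclusive means mean at or below -80% but some replicate above -80%; inactive means mean growth activity above -80%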;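 further: 0% = DMSO wells and -100% = levofloxacin 16 µg/mL wells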
# An asterisk follows results filed as active; ? = inconclusive; . = no result given; ! = not confirmed by another sample. This is a sample that favours compounds with a hit; in the whole collection about 6.7% have one here.
SMILES,Pf Dd2 growth,Tcruzi prolif,C diff HTS
CCC(=O)N1CC2(CCN(Cc3ccc(Cl)cc3)CC2)c2c(n(C)c3cc(OC)ccc23)[C@H]1CO,-83*,.,-2
CN1C(=O)c2cc(NC(=O)Nc3ccccc3Cl)ccc2OC[C@@H]2O[C@H](CC(=O)O)CC[C@H]21,17,10,3
C[C@H](CO)N1C[C@H](C)[C@H](CN(C)Cc2ccc(C(=O)Nc3ccccc3N)cc2)Oc2ccc(NS(=O)(=O)c3ccc(F)cc3)cc2CC1=O,-82*,79,64
C[C@H]1CN([C@@H](C)CO)C(=O)c2cccc(NC(=O)C3CCCCC3)c2O[C@@H]1CN(C)Cc1ccc(C(=O)Nc2ccccc2N)cc1,-88*,85,-9
C[C@H]1CN([C@@H](C)CO)S(=O)(=O)c2ccc(C#CC(C)(C)O)cc2O[C@H]1CN(C)C(=O)C1CC1,29,-15,.
CCCC#Cc1cnc2c(c1)C(=O)N([C@@H](C)CO)C[C@H](C)[C@@H](CN(C)C(=O)c1ccc(F)cc1)O2,-32,36,-7
COc1ccccc1NC(=O)N1CCCCN2[C@@H](CO)[C@@H](c3ccc(C#CC4CC4)cc3)[C@@H]2C1,-90*,.,48
C[C@@H]1CN([C@@H](C)CO)C(=O)c2cc(NC(=O)Nc3ccccc3)ccc2O[C@@H](C)CCCCO[C@H]1CN(C)Cc1ccncc1,-44,41,1
COc1ccc(NC(=O)N(C)C[C@@H]2Oc3cc(-c4ccncc4)ccc3S(=O)(=O)N([C@H](C)CO)C[C@@H]2C)cc1,-32,17,21
O=C(C[C@@H]1C=C[C@@H](NC(=O)c2ccncc2)[C@H](CO)O1)Nc1ccccc1,35,.,-2
COc1ccc2c3c(n(C)c2c1)[C@@H](CO)N(C)CC31CCN(C(=O)c2cccnc2)CC1,20,.,1
C[C@@H]1CCCCO[C@@H](CN(C)C(=O)Nc2cccc3ccccc23)[C@@H](C)CN([C@H](C)CO)C(=O)c2cc(NC(=O)Cc3ccccc3)ccc2O1,-84*,-35,19
Cc1noc(C)c1S(=O)(=O)Nc1ccc2c(c1)C(=O)N([C@@H](C)CO)C[C@H](C)[C@@H](CN(C)Cc1ccc(C(=O)Nc3ccccc3N)cc1)OCCCC[C@@H](C)O2,-85*,66,16
COc1ccc2c3c(n(C)c2c1)[C@H](CO)N(Cc1ccccc1OC)CC31CCN(C)CC1,-42,.,2
C[C@@H]1CCCCO[C@H](CN(C)C(=O)Nc2ccc(C(F)(F)F)cc2)[C@H](C)CN([C@@H](C)CO)C(=O)c2cc(NC(=O)c3ccccc3)ccc2O1,-76,86,-2
C[C@@H]1CCCCO[C@@H](CN(C)CC2CCCCC2)[C@H](C)CN([C@H](C)CO)C(=O)c2cc(NC(=O)Nc3ccc4c(c3)OCO4)ccc2O1,-81*,79,3
COc1ccc(S(=O)(=O)N2C[C@@H](O)COC[C@@H]3O[C@@H](CC(=O)NCCN4CCCCC4)CC[C@H]32)cc1,-16,.,1
C[C@@H]1CN([C@H](C)CO)C(=O)c2cc(NS(=O)(=O)c3cn(C)cn3)ccc2O[C@@H](C)CCCCO[C@@H]1CN(C)C(=O)c1ccncc1,36,.,0
CNC[C@@H]1Oc2ccc(NS(=O)(=O)c3cn(C)cn3)cc2CC(=O)N([C@H](C)CO)C[C@@H]1C,6,98*,0
Cc1noc(C)c1NC(=O)N(C)C[C@@H]1Oc2ncc(C#CC3CC3)cc2C(=O)N([C@@H](C)CO)C[C@H]1C,17,53,.
C[C@H]1CN([C@@H](C)CO)C(=O)c2cccc(NC(=O)c3ccc(-c4nccs4)cc3)c2O[C@H]1CN(C)Cc1ccc(-c2ccccc2)cc1,-54,34,32
Cc1ccc(S(=O)(=O)NCC[C@H]2CC[C@H](NS(=O)(=O)c3ccccc3Cl)[C@@H](CO)O2)cc1,-37,23,-9
CCCC(=O)N1CC2(CN(C(=O)Nc3cccc(F)c3)C2)c2c(n(C)c3cc(OC)ccc23)[C@H]1CO,-82*,.,8
Cc1ccc(S(=O)(=O)Nc2ccc3c(c2)C(=O)N([C@@H](C)CO)C[C@@H](C)[C@@H](CN(C)C(=O)Nc2cccc4ccccc24)OCCCC[C@H](C)O3)cc1,-84*,92,3
C[C@@H]1CN([C@@H](C)CO)C(=O)c2cc(NC(=O)CCN3CCOCC3)ccc2O[C@H]1CN(C)Cc1ccccc1,-7,0,-1
SMILES,Pf Dd2 growth,Tcruzi prolif,C diff HTS
Cc1cccc(-c2ccc([C@@H]3[C@@H](CO)N4CCCCN(S(=O)(=O)c5ccccc5C)C[C@H]34)cc2)c1,-39,81,-3
C[C@@H]1CN([C@H](C)CO)C(=O)c2cccc(NS(=O)(=O)c3ccccc3)c2O[C@@H]1CN(C)C(=O)NC1CCCCC1,1,38,-6
C[C@@H]1CN([C@H](C)CO)C(=O)c2cccc(NC(=O)c3ccc(-c4nccs4)cc3)c2O[C@H]1CN(C)Cc1ccc(-c2ccccc2)cc1,-82*,85,-8
CN(C)CC#Cc1ccc([C@@H]2[C@@H](CO)N3CCCCN(C(=O)Nc4ccccc4F)C[C@@H]23)cc1,-42,34,5
C[C@@H]1CCCCO[C@@H](CN(C)C(=O)Nc2ccc3c(c2)OCO3)[C@@H](C)CN([C@@H](C)CO)C(=O)c2cc(NC(=O)Nc3cccc4ccccc34)ccc2O1,-91*,.,1
COc1ccc(S(=O)(=O)N(C)C[C@@H]2Oc3c(NS(=O)(=O)c4cn(C)cn4)cccc3C(=O)N([C@H](C)CO)C[C@@H]2C)cc1,29,7,1
C[C@@H]1CCCCO[C@@H](CN(C)C(=O)Nc2ccc(C(F)(F)F)cc2)[C@@H](C)CN([C@@H](C)CO)C(=O)c2cc(NC(=O)C3CCCCC3)ccc2O1,-92*,.,-2
C[C@H]1CN([C@@H](C)CO)S(=O)(=O)c2ccc(-c3cccc(F)c3)cc2O[C@H]1CN(C)C(=O)c1cccc(F)c1,-56,53,4
CN(C)CC(=O)N[C@@H]1CC[C@@H](CCNC(=O)Nc2ccc(C(F)(F)F)cc2)O[C@H]1CO,-7,12,-89*
O=S(=O)(c1ccccc1F)N1CCCCN2[C@H](C1)[C@@H](c1ccc(-c3ccccc3)cc1)[C@@H]2CO,-60,69,5
COCC(=O)N(C[C@H]1N[C@H](CO)[C@@H]1c1ccc(-c2cccnc2)cc1)C(C)C,17,28,1
C[C@@H]1CN([C@@H](C)CO)C(=O)c2cc(C3=CCCC3)cnc2O[C@@H]1CN(C)C(=O)C1CCOCC1,28,.,1
Cc1cccc(-c2ccc([C@H]3[C@@H](CO)N4C(=O)CN(C(=O)c5cccnc5)C[C@H]34)cc2)c1,-47,.,-5
CN(C)CC#Cc1ccc([C@@H]2[C@@H](CO)N3C(=O)CN(C(=O)Cc4cccnc4)C[C@@H]23)cc1,28,.,0
O=C(C[C@H]1CC[C@H]2[C@@H](COC[C@H](O)CN2C(=O)Nc2ccc(Cl)c(Cl)c2)O1)NCc1ccc(F)cc1,-34,57,-94*
COCC(=O)Nc1ccc2c(c1)OC[C@H](C)N(C(=O)C1CCCC1)C[C@@H](C)[C@@H](OC)CN(C)C2=O,-6,1,-4
CCS(=O)(=O)N1[C@H](CO)[C@H](c2ccccc2)[C@@H]1CN(C)Cc1ccccn1,5,.,-1
